For some of these results: Measured potencies and affinities stand elsewhere. The source made the active and inactive calls.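 Rule for the calls, unless noted: active = earlier screen potentiator hit that boosts the TRPC4 ion channel at some dose, with a dose response; inactive = no potentiation, no dose response, or not a prior hit.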
Tests used:
[1] = test system: TRPC4 beta (transient receptor potential cation channel C4), mouse; experiment: TRPC4 cation channel opening, retest – cell-based, Fluo4 calcium, HEK293 TRPC4beta/mu-opioid, duplicates, 10 µM, confirmation (AID 2426;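 active = fluorescence ratio normalized to control raised more than 50% in primary screen plus both repeat runs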); details: Fluo4 calcium fluorescence, at 10 µM; hits give high values
[2] = test system: transient receptor potential cation channel C4 beta (TRPC4), mouse; experiment: TRPC4 cation channel opening, second retest – cell-based, second round, Fluo4, HEK293 TRPC4beta/mu-opioid, 1 µM, confirmation (AID 2461;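 active = primary screen active and over 50% activation in each of two duplicate runs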); details: Fluo4 calcium fluorescence, at 1 µM; hits give high values
[3] = test system: TRPC4 (transient receptor potential cation channel C4 beta), mouse; experiment: potentiation of DAMGO EC20 TRPC4 response – cell-based, second round, Fluo-4, HEK293 TRPC4beta/mu-opioid, 1 µM, confirmation (AID 2554;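 active = primary screen hit whose fluorescence ratio, in both repeats, exceeds the weak agonist control mean by 3 SD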); details: DAMGO EC20, Fluo-4 calcium flux, at 1 µM; hits give high values
[4] = test system: TRPC4 beta (transient receptor potential cation channel C4), mouse; experiment: potentiation of DAMGO EC20 TRPC4 response – cell-based, Fluo-4, HEK293 TRPC4beta/mu-opioid, confirmation (AID 2555;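 active = primary screen hit whose calcium fluorescence ratio, in both repeats, exceeds the weak agonist control mean by 3 SD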); details: DAMGO EC20, Fluo-4 calcium flux, at 10 µM; hits give high values
[5] = target: Short transient receptor potential channel 4 (Mus musculus) (UniProt Q9QUQ5); experiment: blockers of DAMGO-evoked TRPC4 calcium flux – cell-based, Fluo4, HEK293 TRPC4beta/mu-opioid, confirmation (AID 2636;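 active = calcium signal cut by more than 3 SD below the full-agonist control yet still positive, in both repeats and the earlier primary screen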); details: at 10 µM; hits give high values
Sequence of Short transient receptor potential channel 4 (Mus musculus) (Q9QUQ5 whole entry, looked up): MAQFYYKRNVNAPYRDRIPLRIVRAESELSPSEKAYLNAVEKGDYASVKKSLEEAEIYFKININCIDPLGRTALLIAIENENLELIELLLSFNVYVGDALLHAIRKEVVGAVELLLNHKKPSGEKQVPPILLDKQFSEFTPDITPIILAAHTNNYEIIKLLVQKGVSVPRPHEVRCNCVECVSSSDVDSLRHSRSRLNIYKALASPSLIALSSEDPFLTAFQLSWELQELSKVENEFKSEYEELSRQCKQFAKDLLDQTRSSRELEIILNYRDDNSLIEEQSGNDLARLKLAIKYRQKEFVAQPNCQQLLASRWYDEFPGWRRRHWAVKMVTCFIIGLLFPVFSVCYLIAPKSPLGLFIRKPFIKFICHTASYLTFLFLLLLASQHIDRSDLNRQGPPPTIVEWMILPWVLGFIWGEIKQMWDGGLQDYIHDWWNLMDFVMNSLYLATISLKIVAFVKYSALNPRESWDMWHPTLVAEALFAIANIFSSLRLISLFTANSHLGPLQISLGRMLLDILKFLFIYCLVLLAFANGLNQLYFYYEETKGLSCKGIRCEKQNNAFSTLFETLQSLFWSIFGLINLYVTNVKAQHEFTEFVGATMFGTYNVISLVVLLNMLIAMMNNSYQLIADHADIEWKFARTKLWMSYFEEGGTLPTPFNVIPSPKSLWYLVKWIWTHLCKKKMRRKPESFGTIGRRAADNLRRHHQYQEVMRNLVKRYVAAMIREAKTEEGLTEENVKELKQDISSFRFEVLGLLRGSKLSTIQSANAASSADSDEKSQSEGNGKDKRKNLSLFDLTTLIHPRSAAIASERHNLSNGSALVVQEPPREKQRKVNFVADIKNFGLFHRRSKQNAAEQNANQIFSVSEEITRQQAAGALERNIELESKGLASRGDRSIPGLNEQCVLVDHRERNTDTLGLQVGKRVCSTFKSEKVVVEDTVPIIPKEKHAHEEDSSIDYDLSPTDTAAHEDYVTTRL

[6] = target: Short transient receptor potential channel 4 (Mus musculus) (UniProt Q9QUQ5); experiment: blockers of DAMGO-evoked TRPC4 calcium flux – cell-based, second round, Fluo4, HEK293 TRPC4beta/mu-opioid, 1 µM, confirmation (AID 2637;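 active = calcium signal ratio cut to more than 3 SD under the fully stimulated control mean yet still positive, in both repeats and the primary screen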;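 for inhibition: percent of integrated ratio relative to wells lacking test compound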); details: at 1 µM; hits give high values
[7] = target: Short transient receptor potential channel 4 (Mus musculus) (UniProt Q9QUQ5); experiment: calcium entry via TRPC4 opening agents – cell-based, HEK293 TRPC4/mu-opioid, Fluo-4 calcium, dose response (AID 434937;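 active = primary screen activator hit with a dose response curve and TRPC4 channel activation at any tested dose; inactive = no activation, no dose response, or not a primary hit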)
[8] = target: Short transient receptor potential channel 4 (Mus musculus) (UniProt Q9QUQ5); experiment: potentiation of DAMGO-evoked TRPC4 calcium signal – cell-based, HEK293 TRPC4/mu-opioid, Fluo-4 calcium, EC20 DAMGO, dose response (AID 434941);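 note: calcium entry triggered by an EC20 dose of DAMGO at the co-expressed mu-opioid receptor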
[9] = target: Short transient receptor potential channel 4 (Mus musculus) (UniProt Q9QUQ5); experiment: block of DAMGO-driven TRPC4 calcium entry – cell-based, HEK293 TRPC4/mu-opioid, Fluo-4 calcium, dose response (AID 434942;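 active = primary screen inhibitor hit that blocks the TRPC4 channel at some tested dose, yielding a dose curve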)
[10] = target: Short transient receptor potential channel 6 (Mus musculus) (UniProt Q61143); experiment: TRPC6 blockade by TRPC4 inhibitor hits – cell-based, HEK293, membrane potential dye, duplicate, selectivity assay for TRPC4 inhibitor project, confirmation (AID 434948;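 active = active in primary screen and both duplicates, each dropping signal beyond three positive-control SD with fluorescence still positive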); details: HEK293 TRPC6, membrane potential dye fluorescence, at 10 µM, stimulated with maximal-effect acetylcholine; hits give high values
Sequence of Short transient receptor potential channel 6 (Mus musculus) (Q61143 whole entry, looked up): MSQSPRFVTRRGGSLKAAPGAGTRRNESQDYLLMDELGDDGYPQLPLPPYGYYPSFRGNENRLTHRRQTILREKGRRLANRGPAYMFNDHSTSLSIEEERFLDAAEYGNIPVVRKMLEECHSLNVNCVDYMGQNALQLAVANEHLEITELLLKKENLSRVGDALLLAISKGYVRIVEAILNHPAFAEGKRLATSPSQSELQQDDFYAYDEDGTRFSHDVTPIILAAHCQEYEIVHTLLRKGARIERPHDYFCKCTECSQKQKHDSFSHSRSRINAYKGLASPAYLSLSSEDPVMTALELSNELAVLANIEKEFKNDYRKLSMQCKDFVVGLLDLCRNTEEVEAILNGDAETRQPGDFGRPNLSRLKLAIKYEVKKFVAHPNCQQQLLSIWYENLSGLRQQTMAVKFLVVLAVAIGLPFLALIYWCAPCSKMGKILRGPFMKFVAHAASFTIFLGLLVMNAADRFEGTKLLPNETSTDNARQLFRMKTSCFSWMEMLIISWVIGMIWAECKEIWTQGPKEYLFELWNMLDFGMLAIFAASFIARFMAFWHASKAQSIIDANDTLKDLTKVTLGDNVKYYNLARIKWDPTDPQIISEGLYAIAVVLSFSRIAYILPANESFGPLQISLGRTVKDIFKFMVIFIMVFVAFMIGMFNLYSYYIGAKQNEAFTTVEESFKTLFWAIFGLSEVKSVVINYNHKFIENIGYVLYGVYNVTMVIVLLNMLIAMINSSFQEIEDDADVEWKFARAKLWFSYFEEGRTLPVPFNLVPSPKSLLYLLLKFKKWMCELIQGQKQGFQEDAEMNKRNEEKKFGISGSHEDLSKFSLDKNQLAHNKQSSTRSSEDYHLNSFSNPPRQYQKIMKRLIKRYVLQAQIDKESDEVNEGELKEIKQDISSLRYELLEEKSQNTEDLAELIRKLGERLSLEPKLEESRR

[11] = target: Short transient receptor potential channel 6 (Mus musculus) (UniProt Q61143); experiment: TRPC6 opening by TRPC4 activator hits – cell-based, HEK293, membrane potential dye, duplicate, selectivity assay for TRPC4 activator project, confirmation (AID 434950;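 active = membrane potential signal rise above negative control mean plus 3 SD in both duplicates, also active in the earlier TRPC4 screen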); details: HEK293 TRPC6, membrane potential fluorescence, at 10 µM; activation: hits give high values; outcome: activation
[12] = target: Short transient receptor potential channel 6 (Mus musculus) (UniProt Q61143); experiment: positive modulators of mouse TRPC6 channel – HEK293 cells, membrane potential dye, duplicate, selectivity assay for TRPC4 potentiator project, confirmation (AID 434952;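 active = compound raising the membrane signal above positive-control mean plus 3 SD in both repeats, and a primary screen hit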); details: HEK293 TRPC6, membrane potential dye fluorescence, at 10 µM, maximal acetylcholine added after compound; hits give high values
[13] = target: Short transient receptor potential channel 4 (Mus musculus) (UniProt Q9QUQ5); experiment: calcium flux activators in TRPC4/5HT1a cells, counter-screen for TRPC4 activator project, cell-based, second counter screen, HEK293 TRPC4/5HT1a, Fluo-4 (AID 434977;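 active = calcium signal rise above buffer-control mean plus 5 SD in both duplicates, and also a hit in the primary screen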); details: Fluo-4 calcium flux, at 10 µM; hits give high values
[14] = serotonin-gated TRPC4 signal block – cell-based, second counter screen, HEK293 TRPC4/5HT1a, Fluo-4, counter-screen for TRPC4 inhibitor project, confirmation (AID 434978;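 active = primary screen active whose calcium signal fell more than 3 SD beyond the full-serotonin control mean in both duplicate plates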;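 note: serotonin given first at submaximal then at maximal dose after compound preincubation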); details: Fluo-4 calcium flux, at 10 µM, serotonin added to trigger calcium flux; hits give high values
[15] = test system: TRPC4 (mouse), co-expressed with 5HT1a in HEK293; experiment: enhancement of serotonin-evoked TRPC4 response – cell-based, second counter screen, HEK293 TRPC4/5HT1a, Fluo-4, counter-screen for TRPC4 potentiator project, confirmation (AID 434979;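 active = signal rise over 3 SD above mean of control wells given weak agonist, in both repeats and first screen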); details: Fluo-4 calcium flux, at 10 µM, serotonin added at its EC20 dose; hits give high values
[16] = nonspecific calcium rise without TRPC4 – cell-based, HEK293 mu-opioid receptor line, counter-screen for TRPC4 activator project, confirmation (AID 449723;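 active = hit in primary screen, with calcium signal over 5 SD above buffer well mean in both duplicates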;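 note: counter screen cells carry the mu-opioid receptor alone and lack TRPC4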); details: HEK293 mu-opioid cells, Fluo-4 calcium fluorescence, at 10 µM; hits give high values
[17] = nonspecific potentiation of DAMGO calcium response – cell-based, HEK293 mu-opioid receptor line, counter-screen for TRPC4 allosteric potentiator project, confirmation (AID 449724;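 active = calcium signal rise more than 3 SD above the low-dose agonist control mean, in both duplicate plates and the primary screen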); details: HEK293 mu-opioid receptor cells, Fluo-4 calcium flux, at 10 µM, compound added before EC20 DAMGO stimulus; hits give high values

O=C(CN1CCCN(S(=O)(=O)c2ccc(F)cc2)CC1)Nc1ccccc1Br
inactive: outcome [1] | outcome [2] | outcome [3] | outcome [4] | outcome [6] | outcome [7] | outcome [8] | outcome [9] | outcome [10] | outcome [11] | outcome [12] | outcome [13] | outcome [14] | outcome [15] | outcome [16] | outcome [17]
active: inhibition [5] 70%

C#CC[N+]1(CC#Cc2cccc3ccccc23)CCOCC1
inactive: outcome [1] | outcome [2] | outcome [3] | outcome [5] | outcome [6] | outcome [7] | outcome [8] | outcome [9] | outcome [10] | outcome [11] | outcome [12] | outcome [13] | outcome [14] | outcome [16] | outcome [17]
active: potentiation [4] 22% | potentiation [15] 26.3%

Cc1ccc(Nc2ccc(S(=O)(=O)N3CCOCC3)cc2[N+](=O)[O-])cc1C
inactive: outcome [1] | outcome [2] | outcome [3] | outcome [4] | outcome [5] | outcome [6] | outcome [7] | outcome [8] | outcome [9] | outcome [10] | outcome [11] | outcome [12] | outcome [13] | outcome [14] | outcome [15] | outcome [16] | outcome [17]

CC(=O)C1=C(O)C(=O)N(Cc2ccco2)C1c1ccc2c(c1)OCO2 (stereo not drawn)
active: inhibition [5] 94% | inhibition [6] 47%
inactive: outcome [1] | outcome [2] | outcome [3] | outcome [4] | outcome [7] | outcome [8] | outcome [9] | outcome [10] | outcome [11] | outcome [12] | outcome [13] | outcome [14] | outcome [15] | outcome [16] | outcome [17]

CCOP(=O)(c1ccccc1)c1nc(-c2ccccc2Cl)oc1N1CCCCC1 (stereo not drawn)
active: potentiation [4] 23% | potentiation [15] 30.9%
inactive: outcome [1] | outcome [2] | outcome [3] | outcome [5] | outcome [6] | outcome [7] | outcome [8] | outcome [9] | outcome [10] | outcome [11] | outcome [12] | outcome [13] | outcome [14] | outcome [16] | outcome [17]

c1ccc(CN2CCN(c3nc4ccccc4s3)CC2)cc1
active: potentiation [4] 9% | potentiation [15] 14.8%
inactive: outcome [1] | outcome [2] | outcome [3] | outcome [5] | outcome [6] | outcome [7] | outcome [8] | outcome [9] | outcome [10] | outcome [11] | outcome [12] | outcome [13] | outcome [14] | outcome [16] | outcome [17]

CCc1cc2c3c(c(=O)oc2cc1OCC(=O)OC)CCCC3
inactive: outcome [1] | outcome [2] | outcome [3] | outcome [4] | outcome [5] | outcome [6] | outcome [7] | outcome [8] | outcome [9] | outcome [10] | outcome [11] | outcome [12] | outcome [13] | outcome [14] | outcome [15] | outcome [16] | outcome [17]

Cc1ccc(C(C)C)c(OCCCCN2CCNCC2)c1
active: potentiation [3] 11% | potentiation [15] 23.8%
inactive: outcome [1] | outcome [2] | outcome [4] | outcome [5] | outcome [6] | outcome [7] | outcome [8] | outcome [9] | outcome [10] | outcome [11] | outcome [12] | outcome [13] | outcome [14] | outcome [16] | outcome [17]

O=C(O)c1nn(CC(=O)N2CCN(c3ncc(C(F)(F)F)cc3Cl)CC2)c(=O)c2ccccc12
inactive: outcome [1] | outcome [2] | outcome [3] | outcome [4] | outcome [5] | outcome [6] | outcome [7] | outcome [8] | outcome [9] | outcome [10] | outcome [11] | outcome [12] | outcome [13] | outcome [14] | outcome [15] | outcome [16] | outcome [17]

CN(CC(=O)Nc1sc2c(c1C#N)CCCCC2)Cc1nc2ccccc2c(=O)[nH]1
inactive: outcome [1] | outcome [2] | outcome [3] | outcome [4] | outcome [5] | outcome [6] | outcome [7] | outcome [8] | outcome [9] | outcome [10] | outcome [11] | outcome [12] | outcome [13] | outcome [14] | outcome [15] | outcome [16] | outcome [17]

COc1ccc(-c2cc(C(F)(F)F)nc(N3CCN(C)CC3)n2)cc1
active: potentiation [15] 14.5%
inactive: outcome [1] | outcome [2] | outcome [3] | outcome [4] | outcome [5] | outcome [6] | outcome [7] | outcome [8] | outcome [9] | outcome [10] | outcome [11] | outcome [12] | outcome [13] | outcome [14] | outcome [16] | outcome [17]

O=C(CSCc1cccc(Cl)c1)N1CCN(Cc2ccc3c(c2)OCO3)CC1
inactive: outcome [1] | outcome [2] | outcome [3] | outcome [4] | outcome [5] | outcome [6] | outcome [7] | outcome [8] | outcome [9] | outcome [10] | outcome [11] | outcome [12] | outcome [13] | outcome [14] | outcome [15] | outcome [16] | outcome [17]

CN(C)CCCn1c(=O)n(CCc2ccccc2)c(=O)c2c3c(sc21)CCCCC3
inactive: outcome [1] | outcome [2] | outcome [3] | outcome [4] | outcome [5] | outcome [6] | outcome [7] | outcome [8] | outcome [9] | outcome [10] | outcome [11] | outcome [12] | outcome [13] | outcome [14] | outcome [15] | outcome [16] | outcome [17]

O=C(COc1ccccc1-c1ccccc1)NCc1ccco1
inactive: outcome [1] | outcome [2] | outcome [3] | outcome [4] | outcome [5] | outcome [6] | outcome [7] | outcome [8] | outcome [9] | outcome [10] | outcome [11] | outcome [12] | outcome [13] | outcome [14] | outcome [15] | outcome [16] | outcome [17]
